About 3,700 (1.2%) of roughly 300,000 compounds were called active. Roughly 20% stayed inconclusive and do not appear here. The full list was thinned out, with actives kept by preference. A number with no mark means an inactive call. Calls follow the shape of the full dose curve; tested in HEK293 cells.
Test: qHTS for Inhibitors of binding or entry into cells for Lassa Virus; also: nearly all actives have a fitted effect of over 50% in size
Conditions: Lassa virus pseudotype entry inhibition, cell reporter; series mostly up to 37.9 µM; activity change, negative = inhibition: at the top concentration
% is scaled to controls: 0 for no effect and ±100 for the full control effect; potency is read from the fitted curve at half-maximal effect.

| Structure (SMILES) | activity change, negative = inhibition | Potency |
| --- | --- | --- |
| N#CCN(C(=O)COC(=O)C1CC2CCCC(C1)C2=O)c1ccccc1 (centres undefined) | 0.703% [at 46.1 µM] |  |
| CN1CCOC1c1ccc(C2OCCN2C)cc1 (centres undefined) | 0.075% |  |
| CCCC(=O)Nc1ccc(C(=O)N/N=C/c2ccc[nH]2)cc1 |  | 10 µM (active) |
| O=C(N/N=C/c1ccc(O)c2ccccc12)c1cccnc1 | 16.8% |  |
| COc1ccc(NS(=O)(=O)c2ccc(C)c(C(=O)NCC(c3cccs3)N3CCOCC3)c2)cc1 (centres undefined) | 6.31% |  |
| Cc1c(Cl)cccc1NC(=S)NCc1ccc2c(c1)OCO2 | -5.04% |  |
| CCn1c(SCC(=O)Nc2ccc(Br)cc2)nc2sc3c(c2c1=O)CCN(C)C3 | 13.2% [at 46.1 µM] |  |
| COC(=O)c1ccc(NS(=O)(=O)c2cc3c4c(c2)C(C)C(=O)N4CCC3)cc1 (centres undefined) | -10.9% |  |
| COC(=O)c1ccc(C(=O)OC)c(NC(=S)N2CCN(c3ccc(F)cc3)CC2)c1 | 0.467% |  |
| O=C(Nc1ccccc1C(=O)O)c1cc(S(=O)(=O)N2CCCCC2)cs1 | -14.1% |  |
| CC(=O)c1ccc(S(=O)(=O)N2CCN(c3nc4c(C)c(C)ccc4cc3C#N)CC2)cc1 |  | 18.3 µM (active) |
| CCOc1ccccc1-c1nc(CN2CCC(C(=O)N3CCOCC3)CC2)c(C)o1 | 1.92% |  |
| Cc1cc(C)c2nc(N3CCCC3)c(C#N)cc2c1 | 11.1% |  |
| Cn1c(SCC(=O)N2CCCc3ccccc32)nc2ccccc2c1=O |  | 12.6 µM (active) |
| Cc1cccc(C(=O)N[C@H](C(=O)NCc2cccs2)C(C)C)c1 | 0.171% |  |
| COCOCCn1cc(CN2CCS(=O)(=O)N(Cc3ccc(-c4cccc(N(C)C)c4)cc3)C(CC(C)C)C2=O)nn1 (centres undefined) | 6.61% [at 46.1 µM] |  |
| Cc1ccc(C)c(NC(=O)CN(C)C(=O)COc2ccc3ccccc3c2)c1 | -6.57% |  |
| O=C(Nc1nncs1)c1ccccc1NS(=O)(=O)c1cccs1 | 7.55% |  |
| O=C(Cc1ccc([N+](=O)[O-])cc1)NCCc1ccc2c(c1)OCO2 | -1.52% |  |
| O=C(c1ccc(F)cc1)N1CCC(C(=O)N2CCN(S(=O)(=O)c3ccccc3Br)CC2)CC1 | -18.6% |  |
| O=C(O)CN1CCN(C(c2ccccc2)c2ccccc2)CC1 | 1.74% [at 46.1 µM] |  |
| CCC(=O)/C(=C(/O)c1ccccc1)c1nc2ccccc2[nH]1 | -7.18% [at 46.1 µM] |  |
| CCN(c1ccccc1)S(=O)(=O)c1ccc(NC(=O)C(C)(C)C)cc1 |  | 14.6 µM (active) |
| COc1cccc(CNC(=O)c2ccc3c(c2)sc2nc(-c4cccc(OC)c4)cn23)c1 | -0.598% [at 46.1 µM] |  |
| Cc1[nH]n(C)c(=O)c1N=Nc1ccc(S(C)(=O)=O)cc1 | 2.14% |  |
| COc1cccc(C(=O)Nc2ccc(NC(=O)c3ccco3)cn2)c1 | 1.21% |  |

| Structure (SMILES) | activity change, negative = inhibition | Potency |
| --- | --- | --- |
| O=C(COC(=O)c1ccc(O)cc1O)NC(=O)c1ccccc1 | -1.32% |  |
| CCOC(=O)c1c(NC(=O)c2ccc(S(=O)(=O)N(CC)CC)cc2)sc2c1CCCCC2 | 4.06% [at 46.1 µM] |  |
| COC(=O)c1sc(N2CCN(Cc3ccccc3)CC2)nc1N | -10.1% [at 46.1 µM] |  |
| O=C(Nc1ccn(Cc2ccccc2F)n1)c1ccc(COc2ccc(Cl)cc2Cl)o1 |  | 10 µM (active) |
| CC(=O)Nc1ccc(C(=O)/C=C/c2ccc[nH]2)cc1 | -3.48% |  |
| COc1ccc(NC(=O)/C(C#N)=C\c2cc(OC)c(OCc3ccc(C(=O)O)cc3)cc2Br)cc1 | 12.9% |  |
| CCC1(C)Cc2c(sc3[nH]c(=S)n(Cc4ccccc4)c(=O)c23)CO1 (centres undefined) |  | 5.62 µM (active) |
| O=C(COC(=O)c1ccc(Oc2ccccc2)cc1)Nc1nnc(-c2ccccc2)o1 | 11.2% |  |
| COc1ccccc1NS(=O)(=O)c1ccc(C(=O)N2CCN(c3ccccc3O)CC2)cc1 | -21.8% |  |
| O=C(c1ccco1)n1nc(-c2ccc(Cl)cc2)nc1NCc1ccccc1 | 16.4% [at 46.1 µM] |  |
| Cc1ccc(CNC(=O)COc2ccc3c(c2)CCC3)cc1 |  | 18.4 µM (active) |
| Cc1c(CCO)c(=O)[nH]n1C(=O)c1c(F)cccc1F |  | 4.11 µM (active) |
| O=C(NCCc1ccco1)c1ccc(OCc2cn3ccccc3n2)cc1 | -12.7% [at 46.1 µM] |  |
| CC(C=Cc1ccccc1)=NNS(=O)(=O)c1ccc([N+](=O)[O-])cc1 | -16.9% [at 46.1 µM] |  |
| CSCCC(NC(=O)COc1ccccc1)C(=O)OCc1ccc(Cl)cc1 (centres undefined) | 3.24% |  |
| CN(CC(=O)Nc1ccccc1C(F)(F)F)C(=O)Cc1ccccc1F | 1.54% |  |
| Cc1ccc(S(=O)(=O)n2oc(=O)c(C3CCCCC3)c2N)cc1 | 0% [at 46.1 µM] |  |
| CC(C)(C)NCC(O)COc1cccc2[nH]c(=O)[nH]c12 (centres undefined) | -18.2% |  |
| COC(=O)c1cc(C(=O)OC)n2ccc3cc(OC)c(OC)cc3c12 | 21.2% [at 14.3 µM] |  |
| Cc1ccc(/C=N/NC(=O)C2=NNC(c3ccccc3)(c3ccccc3)C2)c(O)c1 |  | 14.1 µM (active) |
| O=C(NN=CC=Cc1ccccc1)C(O)C(O)C(=O)NN=CC=Cc1ccccc1 (centres undefined) | -0.517% |  |
| CCCC1CCC(=NNC(=S)NCCc2ccccc2)CC1 (centres undefined) |  | 10 µM (active) |
| COC(=O)c1ccc(CSc2ccccc2C)o1 | 18.4% |  |
| Cc1noc(C)c1/C=N/Nc1ccc2ccccc2n1 | -25.4% |  |
| O=C(CCCCCCCC(=O)N1CCCCC1)N1CCCCC1 | -5.69% |  |
| CC(=O)OC1C2(CC3N4C(=O)C5(CO)SSC4(CC31O)C(=O)N5C)OC(C)C(C)(C)C2=O (centres undefined) |  | 1.58 µM (active) |

| Structure (SMILES) | activity change, negative = inhibition | Potency |
| --- | --- | --- |
| COC(=O)CC(CC(=O)OC)n1cccc1 | 19.3% [at 46.1 µM] |  |
| CCS(=O)(=O)Nc1ccc(C2=NN(C(C)=O)C(c3cccs3)C2)cc1 (centres undefined) | -18.5% |  |
| CC(C)(C)CC(C)(C)NCC(O)COCCOc1ccc(Br)cc1 (centres undefined) |  | 13 µM (active) |
| COc1ccc2nc(N3C(=O)C(O)=C(C(=O)c4ccco4)C3c3ccco3)sc2c1 (centres undefined) | 3.18% |  |
| O=C(CCCn1c(=O)c2cccn2c2cccnc21)NCc1ccc(F)cc1 | 16.8% [at 46.1 µM] |  |
| O=C(CNC(=O)c1ccccc1Br)NCCSc1ccc(Br)cc1 | -7.68% |  |
| S=C(NCc1ccc(Cl)cc1)NC1CCCCC1 | -10.7% |  |
| CCOC(=O)N1CCN(C(=O)c2ccccc2N(Cc2ccccc2)S(=O)(=O)c2ccc(OC)cc2)CC1 |  | 7.08 µM (active) |
| CC(=O)Nc1ccn(Cc2c(F)cccc2Cl)n1 | 23.3% |  |
| C=C(C)COc1ccc(-c2n[nH]c(C)c2-c2ccccc2)c(O)c1 |  | 1.78 µM (active) |
| Nc1ccc(Oc2ccc(Cl)cc2)cc1 | -16.1% |  |
| COc1ccc(C)cc1Nc1nc(C)nc2c1oc1ccccc12 | -17.2% |  |
| O=C(CN1CCN(c2ccc(O)cc2)CC1)NC1CCCc2ccccc21 (centres undefined) | -29.6% |  |
| CCOc1ccc(/C=N\NC(=O)c2c(C)nc3cc(C)ccn23)cc1 | -24.3% |  |
| Cc1cc([N+](=O)[O-])ccc1NS(=O)(=O)c1ccccc1 | 13.3% [at 46.1 µM] |  |
| COC(=O)Nc1nc2ccc(Sc3ccccc3)cc2[nH]1 | 9.81% |  |
| Cc1ccc(CNC(=O)c2c(-c3ccccc3)noc2C)cc1 | 16.7% [at 46.1 µM] |  |
| O=C(CN1CCC(NC(=O)Nc2ccccc2)CC1)Nc1cccc([N+](=O)[O-])c1 | 9.38% |  |
| Cc1ccc(-n2ncc3c2CC(C)(C)CC3NC(=O)Cc2c(C)noc2C)cc1 (centres undefined) | -1.13% |  |
| CC(OC(=O)c1ccc(Cl)cc1O)C(=O)NCCC1=CCCCC1 (centres undefined) | 2.74% |  |
| CCc1ccc(C(CNc2nc(C(F)(F)F)nc3ccccc23)N(C)C)cc1 (centres undefined) |  | 10 µM (active) |
| c1ccc2c(c1)OC1OC2Oc2ccccc21 | 2.34% [at 46.1 µM] |  |
| C/C(=C\C(=O)c1ccc(Br)cc1)N1CCCCC1 | 9.08% |  |
| COc1cc(C(=O)N2CCN(c3ccc(Nc4ccc(C)cc4)nn3)CC2)cc(OC)c1OC | -25.3% [at 46.1 µM] |  |
| CCOc1ccccc1/C=N/Nc1nc2ccccc2o1 | -2.18% |  |
| CC(=O)c1cc(C#N)c(N2CCCCC2)nc1C | 0.572% |  |

| Structure (SMILES) | activity change, negative = inhibition | Potency |
| --- | --- | --- |
| O=C(CN1CCN(C/C=C/c2ccccc2)CC1)Nc1ccc(F)cc1F | 14.6% |  |
| O=C(/C=C\NCC(=O)c1ccccc1)c1ccccc1 | 0.347% |  |
| Cc1cc(C)c2nc(SCCC#N)nc(C)c2c1 | 9.06% |  |
| Cn1nnc2cc(C(=O)NCCC3=CCCCC3)ccc21 |  | 8.91 µM (active) |
| Oc1cccc(CCc2ccccn2)c1 | 12.1% |  |
| CC(C)c1nc2sc3c(c2c(=O)n1N)CC(C)(C)OC3 | 4.95% [at 46.1 µM] |  |
| COc1cccc(-c2cc(C(=O)N/N=C/c3ccc(OC)c(COC(C)=O)c3)c3ccccc3n2)c1 | -3.26% |  |
| CC(C)OC(=O)c1ccc(NCc2cc(O)ccc2O)cc1Cl |  | 10 µM (active) |
| O=C(CCC(=O)c1cccs1)NCc1ccccc1 | 8.14% |  |
| Brc1ccc(-c2csc(N/N=C/c3ccc4c(c3)OCO4)n2)cc1 | 7.35% |  |
| NC(=O)C1(Nc2ccccc2Cl)CCCC1 | -22.7% |  |
| CCN(CC)S(=O)(=O)c1ccc(N(C)Cc2ccc(C(F)(F)F)cc2)nc1 |  | 4.47 µM (active) |
| O=C(Nc1ccc(Cl)c(Cl)c1)c1ccccc1NC(=O)C1CC=CCC1C(=O)O (centres undefined) | 16.9% [at 46.1 µM] |  |
| O=C(CSc1nc2[nH]c(=O)[nH]c(=O)c2s1)Nc1cccc(F)c1 | 9.68% |  |
| CC1(C)C/C(=N/Nc2ccc([N+](=O)[O-])cc2[N+](=O)[O-])C(C)(C)O1 | -0.704% |  |
| COC(=O)c1ccc(C(=O)OC)c(NC(=S)N2CCCCC2)c1 | 3.3% |  |
| CSc1ncc(Sc2ccccc2)c(C(=O)O)n1 | -7.12% |  |
| CCCn1c(C)cc(-c2csc(NC(=O)CCc3nc4ccccc4c(=O)[nH]3)n2)c1C | 13.6% |  |
| COc1ccc(CN2CCN(C(=O)CCC(=O)Nc3nnc(C(C)C)s3)CC2)cc1F | 3.46% [at 46.1 µM] |  |
| Cc1cccn2c(=O)c(/C=C3\SC(=S)N(CC(C)C)C3=O)c(NCCCOC(C)C)nc12 | 3.06% |  |
| Cn1cc([N+](=O)[O-])c(C(=O)Nc2cnn(Cc3ccc(F)cc3)c2)n1 | -15% |  |
| O=C(Nc1ccn(Cc2ccccc2)n1)c1n[nH]c([N+](=O)[O-])c1Cl |  | 7.31 µM (active) |
| O=C(Nc1nc2ccc([N+](=O)[O-])cc2s1)c1ccc(S(=O)(=O)N2CCCc3ccccc32)cc1 |  | 12.6 µM (active) |
| CCC/C=C(\CCC)C(NC(=O)Cc1ccccc1)c1ccc(C(=O)OC)cc1 (centres undefined) |  | 6.51 µM (active) |
| Cc1ccc(-c2csc(NC(=O)Cc3cccs3)n2)cc1C |  | 15.8 µM (active) |
| CCc1cccc(CC)c1NC(=S)NCc1ccc2[nH]c(C)cc2c1 |  | 18.4 µM (active) |
